Measurements from paper PMC5540273 (PLoS ONE, 2017).
pKd: −log10 of the molar value.

Each compound was assayed on TGFBR1.
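Also: kd values determined as follow-up on hits from a single-replicate KINOMEscan panel screen.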

Structure (SMILES)	pKd
Cc1ccc(-c2cc(-c3c[nH]nc3-c3ccccn3)ccn2)cc1 [GW684088]	6.59
Cc1cccc(-c2nc(C)cc(Nc3ccncc3)n2)n1 [GSK257997]	6.70
Cl.c1ccc(-c2n[nH]cc2-c2ccnc(-c3ccc(CN4CCOCC4)cc3)c2)nc1 [GW776245]	6.82

These compounds were tested on TGFBR2.

Structure (SMILES)	pKd
Cc1csc(-c2nc(Nc3ccncc3)c3ccccc3n2)n1 [GW869640]	6.60
Cc1cccc(-c2nc(Nc3ccncc3)c3ccccc3n2)n1 [GW855857]	6.54
Cl.c1ccc(-c2n[nH]cc2-c2ccnc(-c3ccc(CN4CCOCC4)cc3)c2)nc1 [GW776245]	6.68
